± gives the standard deviation.
Each sequence was assayed on MILI (PIWIL2) piRISC loaded with L1MC piRNA (26 nt) (assay: pre-steady-state target cleavage rate (min^-1); guide: L1MC piRNA 5'p-UAACUAAAUACUAUGCAAGCUGUAGG; higher = faster piRNA-guided slicing of the target). Details: auxiliary factor: 500 nM mouse GTSF1.
Procedure, shortened: (§1)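 Reactions were run for 0–8 or 0–960 min at 33 °C in HEPES–potassium acetate buffer, combining 1 nM active affinity-purified piRISC with one synthetic guide, […] transcribed, DNA-blocked target RNA library and, in some cases, 500 nM GTSF1 partner protein. Sequencing of uncleaved targets followed, with normalisation to depth and to weakly complementary targets. Three trials were pooled, k3 was capped at 0.0001 min^-1, and the pre-steady-state cleavage rate was taken from a burst-and-steady-state fit.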

Sequence	pre-steady-state target cleavage rate
UCCUGGAUCAGCUUGCAUAGUAUUUACGUUA	0.243 ± 0.027
UCCUGGAUCAGCUUGCAUAUUAUUUAGUUA	0.0736 ± 0.0095
UCCUGGUACAGCUUGCAUAGUAUUUAAGUUA	0.22 ± 0.041
UCCUGGAUGUCGAUGCAUAGUAUUAUGUUA	0.0412 ± 0.011
UCCUGGAUGUCGAACCAUAGUAGUUUAGUUA	< 0.0001
UCCUGGAUCAGCUUGCAUAGUAGUUUAGUUA	0.216 ± 0.02
UCCUGGAUGUGCUUGCGUAGUAUUUAGUUA	0.0451 ± 0.013
UCCUGCUAGAGCUUGCAUAGUAUUUAGAAA	0.205 ± 0.042
UCCUGGAUGUCGAUGCAUCGUAUUUAGUUA	0.0238 ± 0.0073
UCCUGGAUCAGCUUGCAUAGUAUGUAGUUA	0.202 ± 0.018
UCCUGGAAGUGCUUGCAUAGUAUUUAGAAA	0.00889 ± 0.0052

Same assay, conditions: auxiliary factor: none (no GTSF1)

Sequence	pre-steady-state target cleavage rate
UCCUGGAUCAGCUUGCAUAGUACUUUAGUUA	0.00672 ± 0.0027
UCCUGGAUGUCCUUGCAUACAAUUUAGUUA	0.00248 ± 0.0024
UCCUGGAUGUCGUUACAUAGUAUUUAGUUA	0.00442 ± 0.0022
UCCUGGAUGUCGAAGCAUAGUUUUUAGUUA	0.00397 ± 0.0017
UCCUGGAUGUGCAUGCAUAGUAUUUACUUA	0.00616 ± 0.0026
UCCUGGAAGAGCUUGCUUAGUAUUUAGUUA	0.0109 ± 0.0029
UCCUGGAUCAGCUUGCAUAGUAUUAUAGUUA	0.00669 ± 0.0028
UCCUGGAUGUCCUUGCAAAGUAAUUAGUUA	0.00522 ± 0.0014
UCCUGGAUGUCGUUGAAUAGUAUUUAGUUA	0.0047 ± 0.0024
UCCUGGAUCAGCUUGCAUAGCAUUUAGUUA	0.00359 ± 0.0025
UCCUGGAUGUGCUUGCAUAGUCUUUAGUUA	0.00463 ± 0.0025
UCCUGGUGACAGCUUGCAUAGUAUUUAGUUA	0.0285 ± 0.0085
UCCUGGAUCAGCUUGCAUUGUAUAUAGUUA	0.00663 ± 0.0022
UCCUGGAUCAGCUUGCAUAGUAUUUACGUUA	0.00431 ± 0.0028
UCCUGGUACAGCUUGCAUAGUAUUUAAGUUA	0.0123 ± 0.0043
UCCUGGAUCAGCUUGCAUAGUAGUUUAGUUA	0.00969 ± 0.0027
UCCUGGAUGUGCUUGCGUAGUAUUUAGUUA	0.0145 ± 0.0037
UCCUGGAUGUCGAACGAGUAGUAUUUAGUUA	< 0.0001
UCCUGGAUGUCGAUGCAUCGUAUUUAGUUA	0.00865 ± 0.0025
UCCUGGAUCAGCUUGCAUAGUAUGUAGUUA	0.00457 ± 0.0024
UCCUGGAUCAGCAACCAUAGUAUUUUCAAA	< 0.0001

These sequences were tested on EfPiwi piRISC loaded with L1MC piRNA (26 nt) (assay: pre-steady-state target cleavage rate (min^-1); auxiliary factor: none (no Gtsf1); guide: L1MC piRNA 5'p-UAACUAAAUACUAUGCAAGCUGUAGG; MIWI and MILI are mouse PIWI proteins and EfPiwi is from a freshwater sponge; tags in brackets are library labels; higher = faster piRNA-guided slicing of the target). Details: not given.
Procedure, shortened: as §1

Sequence	pre-steady-state target cleavage rate
UCCUGGAUCAGCUUGCAUAGUACUUUAGUUA	0.00468 ± 0.0038
UCCUGGAUGUCGUUCAUAGUAUUUAGUUA	< 0.0001
UCCUGGAUGUCCUUGCAUACAAUUUAGUUA	< 0.0001
UCCUGGAUGUCGAAGCAUAGUAUUUAGAUA	< 0.0001
UCCUGGAUGUCGUUACAUAGUAUUUAGUUA	< 0.0001
UCCUGGAUGUCGAAGCAUAGUUUUUAGUUA	< 0.0001
UCCUGGAUGUCGAUGCAUAGUAUUUACAAA	< 0.0001
UCCUGCUACAGGUUGCAUAGUAUUUACAAA	< 0.0001
UCCUGGAUGUGCAUGCAUAGUAUUUACUUA	< 0.0001
UCCUGGAAGAGCUUGCUUAGUAUUUAGUUA	0.00878 ± 0.005
UCCUGGAUCAGCUUGCAUAGUAUUAUAGUUA	0.00759 ± 0.0041
UCCUGGUACAGCUUGGUUAGUAUUUAGAAA	< 0.0001
UCCUGGAUGUCCAUGCAUAGUAUUAAGUUA	< 0.0001
UCCUGGAUGUCCUUGCAAAGUAAUUAGUUA	< 0.0001
UCCUGGAUGUCGUUGAAUAGUAUUUAGUUA	< 0.0001
UCCUGGAUGAGCUUGGAUUGUAUUUAGUUA	< 0.0001
UCCUGGGACAGCUUGCAUAGUAUUUAGUUA	0.00525 ± 0.0051

Sequence	pre-steady-state target cleavage rate
UCCUGGAUGUCGAACGUAUGUCUUUAGUUA	< 0.0001
UCCUGGAUCAGCUUGCAUAGCAUUUAGUUA	0.00546 ± 0.0038
UCCUGGAUGUGCUUGCAUAGUCUUUAGUUA	0.00821 ± 0.0047
UCCUGGAUCAGCUUGGAUACUAUUUAGUUA	< 0.0001
UCCUGGUGACAGCUUGCAUAGUAUUUAGUUA	0.0577 ± 0.023
UCCUGGAUGUCCUUGCUAAGUAUUUAGUUA	< 0.0001
UCCUGCUACAGCUUGGUAAGUAUUUAGAAA	< 0.0001
UCCUGGUACAGCUUGCAUAGAAUUUACUUA	< 0.0001
UCCUCCUACACCUUCCAUAGUAUUUAGUUA	< 0.0001
UCCUGGAUCAGCUUGCAUUGUAUAUAGUUA	< 0.0001
UCCUGGAUCAGCUUGCAUAGUAUUUACGUUA	0.011 ± 0.006
UCCUGGAUCAGCUUGCAUAUUAUUUAGUUA	0.00536 ± 0.0048
UCCUGGUACAGCUUGCAUAGUAUUUAAGUUA	0.00555 ± 0.0052
UCCUGGAUGUCGAUGCAUAGUAUUAUGUUA	< 0.0001
UCCUGGAUGUCGAACCAUAGUAGUUUAGUUA	< 0.0001
UCCUGGAUCAGCUUGCAUAGUAGUUUAGUUA	0.011 ± 0.0045
UCCUGGAUGUGCUUGCGUAGUAUUUAGUUA	0.00427 ± 0.0042

Reference: the supplement of paper PMC10338343
